The results in this text go back to ChEMBL document CHEMBL4513216, “Probing the Open Global Health Chemical Diversity Library for Multistage-Active Starting Points for Next-Generation Antimalarials” (ACS Infect Dis, 2020).

The structures appear in SMILES notation. About 2,100 (3.2%) of roughly 65,000 compounds showed an effect of 50% or more. The median lay at about -52%. Many of the other results were omitted from the sample, so strong results are more common in it than they were.

In the experiment the test system is Plasmodium falciparum. The experiment is described as follows: Screen against P. falciparum Asexual Blood Stage (ABS), at 5uM. The conditions noted are these: tested at 5 uM. The class given is functional, Dd2.
As for `Cc1ccc(CN2CCCC3(COCCN(Cc4c[nH]nn4)C3)C2)s1` (configuration not stated), the INHIBITION is recorded as 37.3%.
As for `Cc1cccc(NC(=O)c2[nH]nc(C(C)C)c2Br)n1`, the INHIBITION is 57.6%.
The value for `Cn1ccnc1CN1CCCN(C(=O)CC(C2CC2)C2CC2)CC1` was -16.7%.
For `CN1CCC(N(C)C[C@H]2CC[C@@H](Cc3cccc(O)c3)O2)CC1` the value was 57.5%; for `CC(C)Nc1ncc(-c2csc(NC(=O)C[C@H]3COCCN3)n2)cn1`, -130%.
The value for `CCc1noc(C2CCCCN2C(=O)c2cccs2)n1` (configuration not stated) was -105%; that for `CC(C)(C#N)c1ccccc1CN1CCC(N2CCCC2=O)CC1` was -50.6%; that for `CCn1ccnc1CN1CCN(CC(=O)NC(=O)NC2CC2)CC1` was -97.3%.
Turning to `CN(C)CC(=O)N1CCC2(CCN(Cc3cccc(F)c3)CC2)C1`, the INHIBITION was determined as 36.4%.
Consider `CN1CCC(Oc2ccc(NC(=O)c3ccccc3Br)cc2)CC1`, for which the INHIBITION was determined as -76%.
For `Cc1cc(C(=O)N2CCCC(O)(CN3CCCC3)C2)ccc1Cl` (configuration not stated) the value was -21.4%; for `Cn1c(=O)c2c(n3ncnc13)NC(=O)CC2c1cccc(Br)c1` (configuration not stated), -61.2%; for `CC(=O)NCC(=O)N1CCC(C2CCN(Cc3ccc(Cl)cc3)C2)CC1` (configuration not stated), 5.47%.
The value for `COCCN1CC[C@@H](OC)[C@@H]1Cc1ccccc1` was 1.53%; that for `Cc1nn(C)c2nc(-c3ccccn3)nc(NCCC3CCCN3C)c12` (configuration not stated) was -35.5%; that for `CCc1nc(C2CCCN2Cc2cc(C)nc3ccccc23)no1` (configuration not stated) was -64.8%.
For `O=C(NCCN1CCCC1)C1(c2ccc(Cl)cc2)CCOCC1` the value was 63.7%.
As to `CNS(=O)(=O)c1cccc(C(C)NCc2ccccc2)c1` (configuration not stated), the INHIBITION is listed as 59.4%.
For `CCn1cc(CN2CCC(c3[nH]ncc3S(C)(=O)=O)C2)cn1` (configuration not stated) the value was -44%; for `CN1[C@@H](C(=O)NCC2CC2)C[C@@H]2CN(Cc3ccco3)C[C@@H]21`, -99%.
Regarding `Cc1cccc(C(C(=O)NC(C)(C)CN2CCCC2)N(C)C)c1` (configuration not stated), the INHIBITION is on record as 38.5%.
The value for `CC(=O)Nc1nc2c(s1)C(C)(C)Nc1ccccc1S2` was -58.4%; that for `CCOc1ccc(Cl)cc1CNCCCn1ccnc1` was 52.8%.
For `Cc1ccc(CN2CCN(c3cncc(N(C)C)n3)CC2=O)cc1C` the value was -30%; for `CCCc1nc(C(C)(C)NC(=O)C2CC(=O)N(CC)C2)no1` (configuration not stated), -33.1%.
For `O=C(c1cccnc1)N1CCC2(CCN(C(=O)N3CCCC3)CC2)C1` the value was -71.7%.
As for `COCCN(Cc1cccs1)c1nc(CCN)nc2ccccc12`, the INHIBITION was determined as 62.2%.
For `CCOC(=O)CN(C)Cc1cnc(C)s1` the value was -142%.
The value for `CC(c1nc(C2CC2)no1)N1CCc2c(ncn2C)C1` (configuration not stated) was -90.5%.
For `CCOc1ccccc1C(N)CC(C)C` (configuration not stated) the value was 33.2%; for `O=C1N[C@@H]2CCN(C(=O)C3CC3)[C@@H]2C(=O)N1c1ccc(F)cc1`, -99.9%; for `O=C(Cc1ccon1)N1CCN(c2ccc(F)cc2Cl)CC1`, -28.3%.
On to `CCN(CC)C(=O)CN1CCC2(C=Cc3cc(Cl)c(C)cc3O2)CC1`, for which the INHIBITION is given as 49.3%.
The value for `CCCc1cncnc1N1CCC(NCc2ccc(O)cc2)CC1` was 50.2%; that for `N#Cc1ccc(CNCCS(=O)(=O)N2CCc3ccccc32)cc1` was -57.5%; that for `CNC(=O)NC(=O)CN1CCC(c2cccc(F)c2)C1` (configuration not stated) was -92.5%.
The value for `N#CC1(C(=O)N2CCOC(c3ccc(Cl)cc3)C2)CCCC1` (configuration not stated) was -11.4%; that for `Cc1cc(NCc2ccc(N3CCNC(=O)C3)cc2)nc(C)n1` was -39.6%.
Turning to `COc1ccc(C)cc1CN(Cc1nc(C)c(C)o1)C1CCN(C)C1` (configuration not stated), the INHIBITION amounted to 56.2%.
The value for `CCn1nc(C)c(C(=O)N2CCC(Nc3ccc(C)nn3)CC2)c1C` was -18.1%; that for `Cc1cc(CN2C[C@@H](C)[C@@]3(CCN(CC(=O)N(C)C)C3=O)C2)oc1C` was -100%; that for `Cc1nc(CN2CCC(c3nc4cc(Cl)ccc4o3)CC2)oc1C` was -53.1%.
Regarding `COc1ccc(F)c(CN2CCCC3(CCN(C(=O)CSC)C3)C2)c1` (configuration not stated), the INHIBITION is given as -63.5%.
The value for `Cc1noc(C)c1CN1CCCCC1CCc1ccc(O)cc1` (configuration not stated) was 51.5%; that for `Cc1ccc(CN2CCc3onc(C(=O)NCCN(C)C)c3C2)o1` was -43.9%.
As for `O=C(NCC1CC1)[C@@H]1CCO[C@@H]2CCN(Cc3ccc(F)cc3)C[C@H]21`, the INHIBITION was 22.5%.
For `COc1ccccc1C1CNCCN1C(C)=O` (configuration not stated) the value was -43.1%.
Regarding `CCn1cc(C(=O)N2CCCC(c3noc(C)n3)C2)cn1` (configuration not stated), the INHIBITION is -71.8%.
The value for `c1cnc(N2CC3(CCN(C4CCOC4)CC3)c3ccccc32)nc1` (configuration not stated) was -101%; that for `c1ncn(CC2CCCCN2Cc2cn3ccsc3n2)n1` (configuration not stated) was 61.4%.
In the case of `Cc1ccc(=O)n(CC2(O)CCN(Cc3c(F)cccc3F)CC2)n1`, the INHIBITION is -42.4%.
For `Cn1cc(Cl)cc1C(=O)N1CCCN(Cc2ccccc2)CC1` the value was 50.9%.
